697 NFkB inh – inhibitors of PMA/ionomycin-induced NF-kB reporter, 697 cells, primary screen, B-cell NF-kB inhibitor project, cell-based, luminescence, uHTS; 697 B-cell NF-kB luciferase reporter, 16 h; inhibition, % at 4 µM; 330,000 compounds, 0.33% hits; AID 435022, 2010; in the data active = inhibition above about 35%
Shn3 inh set2 – reduction of Shn3 3'UTR firefly luciferase signal, primary screen, Schnurri-3 inhibitor project, cell-based, Clone20 osteoblasts, set 2; 360,000 compounds, 0.52% hits; Clone20 osteoblast Shn3 3'UTR firefly luciferase, 24 h; inhibition, % at 12.5 µM; AID 588674, 2011;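 active = mean inhibition of at least 75% with every replicate also reaching 75%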;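 note: 0% = median of neutral control wells and 100% = pilot-screen positive control compound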
Mdm2-MdmX inh – inhibitors of human Mdm2-MdmX association, primary screen, cell-based, luminescence, split luciferase, SaOS-2, uHTS. SaOS-2 split-luciferase Mdm2/MdmX complementation. inhibition, % at 8 µM. Protein Mdm4 (Homo sapiens) + E3 ubiquitin-protein ligase Mdm2 (Homo sapiens), …. AID 485346, 2010. 330,000 compounds, 3% hits;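 active = inhibition of at least 50% at 8 µM in the primary screen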
Target sequence (O15151 whole entry, looked up): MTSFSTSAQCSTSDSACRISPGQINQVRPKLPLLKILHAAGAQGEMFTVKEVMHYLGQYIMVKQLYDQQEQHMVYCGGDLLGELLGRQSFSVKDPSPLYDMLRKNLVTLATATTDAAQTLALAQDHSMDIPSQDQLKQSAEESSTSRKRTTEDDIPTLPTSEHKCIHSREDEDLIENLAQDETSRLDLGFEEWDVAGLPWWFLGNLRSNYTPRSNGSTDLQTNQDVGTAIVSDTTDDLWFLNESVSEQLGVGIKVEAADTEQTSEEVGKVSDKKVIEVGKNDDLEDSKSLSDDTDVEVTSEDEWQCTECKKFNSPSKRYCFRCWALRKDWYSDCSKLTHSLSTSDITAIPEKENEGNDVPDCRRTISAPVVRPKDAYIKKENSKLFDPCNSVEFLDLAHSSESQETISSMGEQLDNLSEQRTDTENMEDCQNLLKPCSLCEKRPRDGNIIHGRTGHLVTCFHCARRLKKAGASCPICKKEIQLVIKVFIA
Target sequence (Q00987 whole entry, looked up): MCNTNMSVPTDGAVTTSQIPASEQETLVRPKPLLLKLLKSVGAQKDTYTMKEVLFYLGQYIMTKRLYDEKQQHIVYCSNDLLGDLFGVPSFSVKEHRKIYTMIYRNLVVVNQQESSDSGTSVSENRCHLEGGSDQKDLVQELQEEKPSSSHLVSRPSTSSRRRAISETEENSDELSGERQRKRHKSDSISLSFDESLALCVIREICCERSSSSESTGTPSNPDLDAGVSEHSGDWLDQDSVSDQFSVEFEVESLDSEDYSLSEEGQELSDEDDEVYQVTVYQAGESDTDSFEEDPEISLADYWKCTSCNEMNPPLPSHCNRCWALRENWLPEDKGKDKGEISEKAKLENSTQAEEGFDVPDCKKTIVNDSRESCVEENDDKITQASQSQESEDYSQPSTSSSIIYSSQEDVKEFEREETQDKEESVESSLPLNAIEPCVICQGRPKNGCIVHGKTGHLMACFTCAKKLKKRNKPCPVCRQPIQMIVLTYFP
Gli-Sufu antag – Gli-Sufu pathway antagonists, primary screen, luciferase luminescence, Sufu-KO-LIGHT cells, uHTS; Sufu-KO-LIGHT fibroblasts, Gli luciferase reporter luminescence; inhibition, % at 5 µM; 340,000 compounds, 0.74% hits; AID 588413, 2011;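 active = inhibition above about 55%, limit read from the data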;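 note: 0% = DMSO-treated cells and 100% = wells with medium but no cells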
Jurkat NFkB inh – inhibitors of induced NF-kB luciferase reporter, primary screen, TCR NF-kB activation inhibitor project, cell-based, luminescence, uHTS. Jurkat, PMA/ionomycin-induced NF-kB luciferase reporter. inhibition, % at 4 µM. 330,000 compounds, 0.53% hits. AID 435003, 2010; in the data active = inhibition above about 50%
Mdm2 MdmX conf – Mdm2-MdmX complex disruptors, retested hits, confirmation, luminescence, single concentration; shares compounds with Mdm2-MdmX inh; Mdm2-MdmX binding, luminescent assay; inhibition, % at 8 µM; 10,000 compounds, 55% hits; in the data active = inhibition above about 40%
FLuc counter – full-length luciferase signal inhibition, confirmation, counter-screen for Mdm2/MdmX interaction inhibitor project, cell-based, single concentration, SaOS-2 | shares compounds with Mdm2-MdmX inh | SaOS-2 full-length luciferase counterscreen, luminescence | inhibition, % at 8 µM | 6,200 compounds, 77% hits;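 active = mean inhibition at 8 µM reaching about 37%, which flags the compound as non-specific, limit read from the data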;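 note: p53-null SaOS-2 cells with luciferase driven by a doxycycline-inducible promoter; compound on cells about two nights before reading with doxycycline added after day one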
* hit, by the source's call; · = no result given. Only some compounds are listed: those with a hit (about 3.8% of all), similar ones and a draw of the others.

SMILES	697 NFkB inh	Shn3 inh set2	Mdm2-MdmX inh	Gli-Sufu antag	Jurkat NFkB inh	Mdm2 MdmX conf	FLuc counter
COc1cccc(-c2nc(C(=O)NCC3CCCO3)cc3c2[nH]c2ccccc23)c1 (centres undefined)	25	13	65*	15	-13	25	·
C/C=C1\COC(C(=O)NCCN2CCCC2)(C(F)(F)F)C=C1C=C1CCCCC1 (centres undefined)	9	18	53*	0	11	20	·
C=CCC[C@@H](Cc1ccc(F)cc1)C(=O)OC[C@H](Cc1c[nH]c2ccccc12)NC(=O)[C@H](CC=C)CC(=O)N(CCO)Cc1ccccc1	-20	6	88*	-6	-16	22	74*
CCN(CC)S(=O)(=O)c1ccc(NC(=O)Cn2c(=O)oc3ccccc32)cc1	7	-1	17	31	4	·	·
O=C1[C@H](Oc2ccccc2)[C@@H](c2ccccc2)N1c1ccncc1	-10	-16	50*	-10	·	-1	·
COc1ccc(Cl)cc1NC(=O)NCC1CCN(Cc2cc(C)ccc2C)CC1	2	42	58*	6	21	36	·
COC(=O)c1ccsc1NC(=O)c1ccccc1	12	-43	21	3	-2	·	·
COc1cc(/C=N/Nc2nc(N3CCCCC3)nc(N3CCCCC3)n2)ccc1OC(=O)c1ccco1	1	·	1	·	-22	·	·
COc1cc(-c2csc(N3CCOCC3)n2)cc(OC)c1OC	19	6	15	12	4	·	·
O=C(Cc1ccc(S(=O)(=O)N2CCOCC2)s1)Nc1cc(C(F)(F)F)cc(C(F)(F)F)c1	19	20	56*	2	-4	1	·
O=C(NCc1ccccn1)c1cc(-c2ccccc2)nc2ccccc12	4	-19	3	8	-6	·	·
Cc1cccc(-c2cc(C(=O)Nc3sc(C)c(C)c3C(N)=O)c3ccccc3n2)c1	18	22	23	-1	5	·	·
O=C1C(N2CCOCC2)=C(n2nnc3ccccc32)C(=O)c2ccccc21	2	24	73*	-13	43	33	·
Cc1ccc(S(=O)(=O)c2cc3c(=O)n4cccc(C)c4nc3n(Cc3ccncc3)c2=N)cc1	7	-6	53*	-22	48	33	·
COc1cccc(/C=N/n2c(N)c(S(=O)(=O)c3cccs3)c3nc4ccccc4nc32)c1OC	12	-14	83*	11	-6	27	·
Cc1ccccc1NC1=C/C(=N\S(=O)(=O)c2ccc(C(=O)O)cc2)c2ccccc2C1=O	-2	-10	85*	11	-5	22	·
Cc1cc(C)c(S(=O)(=O)NCC2CCC(C(=O)NCCCN3CCC(C)CC3)CC2)c(C)c1 (centres undefined)	-8	16	51*	-2	-3	5	·
COc1ccc(-c2csc(-n3ncc(-c4ccccn4)c3N)n2)cc1	7	-15	58*	2	1	6	·
Cc1nc(SCC(=O)NNC(=O)c2cccs2)[nH]c(=O)c1C	17	5	-3	0	0	·	·
C#CCOCCOCCOCCNc1nc(N2CCN(C(=O)[C@H](CCCCN)n3cc([C@@H](N)[C@H](C)CC)nn3)CC2)nc(N2CCN(C(=O)[C@H](CCC(=O)O)n3cc([C@@H](N)CCSC)nn3)CC2)n1	1	-2	31	6	11	·	·
COc1ccc(NC(=O)c2cc3ccccc3o/c2=N\NS(=O)(=O)c2ccc(C)cc2)cc1	-9	-74	38	-48	-81	·	·
O=C(Nc1ccc(O)c2c(=O)cc(-c3cccc(Cl)c3)oc12)c1cccc(Cl)c1	-14	41	81*	-23	3	-9	·
COc1ccc(CN2CCN(Cc3ccc(Br)cc3)CC2)c(OC)c1OC	-18	28	-11	-1	18	·	·
O=C(OCn1ncc(Cl)c(Cl)c1=O)c1ccc(C(F)(F)F)cc1	-26	95*	72*	0	4	74*	53*
Cc1cc(N/N=C/c2ccc(F)cc2)nc(-n2nc(C)cc2C)n1	-13	17	13	4	4	·	·
SMILES	697 NFkB inh	Shn3 inh set2	Mdm2-MdmX inh	Gli-Sufu antag	Jurkat NFkB inh	Mdm2 MdmX conf	FLuc counter
COc1ccc(CCNC(=O)c2nnn(-c3ccccc3OC)c2N)cc1OC	1	13	21	-12	-3	·	·
O=C(Nc1ccccc1F)c1ccc([N+](=O)[O-])s1	-13	-13	29	-4	-5	·	·
COc1ccc2c(c1)OC[C@H]1[C@H]2N2C(=O)c3cc(C)ccc3NC(=O)[C@@]2(C)[C@H]1c1ccccc1	7	13	29	8	1	·	·
CSc1nc(N)nc(SCCS(=O)(=O)c2ccc(Cl)cc2)c1C#N	-3	7	57*	23	23	23	·
O=c1c2ccccc2sc2nc(CCl)nn12	·	-9	·	2	·	·	·
N#C/C(=C\c1ccc(-c2ccc([N+](=O)[O-])cc2Br)o1)C(=O)N1CCN(c2ccccc2)CC1	-29	-10	8	15	-10	·	·
COc1ccc(S(=O)(=O)N2c3ccccc3OCC2C)cc1 (centres undefined)	5	21	47	20	42	·	·
CCOc1ccc(NS(=O)(=O)c2ccc(C(=O)N3CCCCCC3)cc2)cc1	-24	40	-15	41	9	·	·
C[C@H]1[C@H](C)CC[C@]2(C(=O)O)CC[C@]3(C)C(=CC[C@@H]4[C@@]5(C)C[C@@H](O)[C@H](O)C(C)(C)[C@@H]5CC[C@]43C)[C@H]12	22	1	68*	-13	4	25	·
COc1ccc(CC(=O)Nc2ccc(-c3noc(-c4ccc(Cl)cc4)n3)cc2)cc1	7	21	91*	0	22	10	·
C[C@H](CO)N1C[C@H](C)[C@@H](CN(C)S(=O)(=O)c2ccc(F)cc2)Oc2c(NC(=O)Nc3ccc(C(F)(F)F)cc3)cccc2C1=O	20	15	48	20	-1	·	·
Cc1ccc(-c2nc3c(c(=O)[nH]c(=O)n3Cc3ccccc3)n2C)s1	5	·	62*	·	0	6	·
NC(=O)c1cc2ccncc2c2ccccc12	10	6	90*	-19	38	94*	51*
CCN(CC)C(=O)[C@H]1CC(CC(=O)NCC23CC4CC(CC(C4)C2)C3)C(=O)N2CCc3c([nH]c4ccc(OC)cc34)[C@]12C (some centres undefined)	-1	45	64*	4	·	16	·
CCN(CC)C(=O)[C@H]1CC(CC(=O)NC(C)(C)C)C(=O)N2CCc3c([nH]c4ccccc34)[C@]12C (some centres undefined)	-1	10	18	1	3	·	·
Cc1cccc(Cn2cc(/C=C/[N+](=O)[O-])c3ccccc32)c1	6	-10	58*	-5	16	15	·
CCn1cc(C(=O)NCCCN2CCCC(C)C2)c(=O)c2cc(S(=O)(=O)N3CCc4ccccc4C3)ccc21 (centres undefined)	6	14	83*	34	16	33	·
COc1ccc(CC(=O)Nc2ccc(-c3noc(-c4cc(OC)c(OC)c(OC)c4)n3)cc2)cc1	1	26	50*	5	4	52*	79*
